# Experimental data reported in PubChem BioAssay (NCI).
# This is part of a sample that, as a whole, favours compounds with a hit. Of some 83,000 tested, about 20% had one in any assay.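 Each cell line was grown in a 96-well plate and treated with one concentration of compound for 48 hours. Values below 10 were considered active.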 Values without a mark were called inactive. Activity calls are given as the source filed them.
# Test system: TK-10 renal
# Assay: NCI-60 one-dose screen, 48 h (100 = growth as untreated, 0 = no growth, -100 = all killed)
# Conditions: 10 µM unless noted
# Description: Growth inhibition of the TK-10 human tumor cell line is measured as a screen for anti-cancer activity. Cells are grown in 96 well plates and exposed to the test compound for 48 hours. Compounds are tested at a single concentration, which is 10^-5 M for most compounds. The reported endpoint is percent growth (GI% or GIPRCNT), where numbers from 0 - 100% represent growth inhibition, and numbers from -100% - 0 represent cell death. For example, a value of 40 represents 60% growth inhibition. A value of 0 means no net growth occurred over the course of the experiment. A value of -40 indicates 40% of cells at the beginning of the experiment died by the end of the experiment. A value of -100 means all cells are dead at the end of the experiment.
# NCI-60 Human Tumor Cell Lines Screen was performed using the standard one-dose NCI protocol, which is described in more detail at https://dtp.cancer.gov/discovery_development/nci-60/default.htm.
# Compounds with GIPRCNT values below 10 were considered active. Activity score was based on GIPRCNT using the following formula: […]
# Score is 0 for GIPRCNT values of 100 or above, 50 for GIPRCNT values of 0, and 100 for GIPRCNT values of -100.
row,SMILES,growth
1,COc1ccc(Oc2ccc(/C=C/C(=O)c3ccc(OC)c(OC)c3)cc2)cc1,105%
2,CCN1C(=O)N(CC)C2C1NN=c1s/c(=C\c3ccc(OC)cc3)c(=O)n12 (stereo not given),66.2%
3,COc1cc2c(cc1-c1c(C)noc1C)ncc1nc(CN3CCOCC3)n([C@H](C)COC(F)F)c12,2.77% (active)
4,c1cc(OCCN2CCCC2)ccc1CNc1ccc2nc(CCC3CCCCC3)[nH]c2c1,95.1%
5,Cc1oc(-c2ccc(Cl)cc2)nc1C1=NN(C(=O)c2ccncc2)C(c2ccccc2)C1 (stereo not given),114%
6,N=C(N)c1ccc(-c2ccc(-c3ccccc3)o2)o1,60.5%
7,CSc1nc2ccc(C)cc2cc1/C=C1/C=C(c2ccccc2)NC1=O,-6.59% (active)
8,CCn1cc(C(=O)N/N=C/c2cccc(F)c2)c(=O)c2cc(F)c(N3CCNC(C)C3)c(F)c21 (stereo not given),101%
9,CC(=O)O[C@H]1CC[C@]2(C)[C@H]3CC=C4[C@@H]5CC(C)(C)CC[C@]5(C(=O)N5CCN(CCC#N)CC5)CC[C@@]4(C)[C@]3(C)CC[C@H]2C1(C)C,54.1%
10,Cc1ccc2nc(-c3ccc(C(=O)N/N=C/c4ccc([N+](=O)[O-])cc4)cc3)[nH]c2c1,127%
11,N#Cc1c(-c2ccccc2)nc2c(c(-c3ccc(Cl)cc3)nn2-c2ccccc2)c1-c1ccc([N+](=O)[O-])cc1,121%
12,Cc1cc(C)c2c(c1)N(C)c1ncnc(-n3c(C)nc4cc(C)ccc43)c1CC2C (stereo not given),53.3%
13,O=[N+]([O-])c1c(O)c(Cl)cc(Cl)c1Cl,96.8%
14,Cc1ccc2c(c1)sc1nc(-c3c[nH]c4ccccc34)c(Nc3ccccc3)n12,114%
15,Cc1nc2sc(C(=O)Nc3ccccn3)c(N)c2cc1C(C)O (stereo not given),79.4%
16,C=CN(C(=O)N1CCN(c2cc3c(cc2F)c(=O)c(C(=O)O)cn3C2CC2)CC1)c1nc(-c2ccc(Cl)cc2)cs1,83.6%
17,Cc1nc([P+](c2ccccc2)(c2ccccc2)c2ccccc2)c(N2CCCCC2)o1,53.6%
18,O=c1oc2ccccc2cc1-c1nn(-c2ccccc2)cc1-c1nn[nH]n1,101%
19,CC(C)CCC[C@@H](C)[C@H]1CC[C@H]2[C@@H]3CC=C4c5sc(Nc6cc(C(F)(F)F)cc(C(F)(F)F)c6)nc5CC[C@]4(C)[C@H]3CC[C@]12C,119%
20,COc1ccc(Oc2ccc(/C=C/C(=O)c3cc4ccccc4oc3=O)cc2)cc1,147%

row,SMILES,growth
1,CNC(=O)Nc1ccc(-c2ccc3ncnc(Nc4cccc(Cl)c4)c3c2)cc1,-3.72% (active)
2,Clc1ccc(-c2cc(-c3ccccc3)nc(N3CCN(CCCNc4ccnc5cc(Cl)ccc45)CC3)n2)cc1,40.5%
3,COc1ccc2c(c1)CC[C@@H]1[C@@H]2CC[C@]2(C)C3C(=CC(COC(C)=O)C4C(=O)N(c5ccc(Cl)cc5)C(=O)C43)C[C@@H]12 (stereo not given in full),120%
4,COCC(=O)Oc1cc(-c2ccc(C)cc2C)c(OC(=O)COC)c(-c2ccc(C)cc2C)c1,70.9%
5,c1ccc(Nc2nc3c(s2)CCc2c[nH]cc2-3)nc1,159%
6,c1ccc(-c2nc3ccccc3[nH]2)c(OCCCCCOc2ccccc2-c2nc3ccccc3[nH]2)c1,100%
7,COc1cc(O)c2c(=O)c3c(CC=C(C)C)cc(OC)c(O)c3oc2c1,66.6%
8,Oc1nc(NCc2ccccc2)sc1/C=C1\C=Nc2ncccc21,64.4%
9,C=C1C(=O)O[C@H]2[C@H]1CC/C(COC(=O)NCc1ccc(Cn3c(=O)sn(-c4ccccc4)c3=O)cc1)=C\CC[C@@]1(C)O[C@@H]21,4.49% (active)
10,CN1C(=O)N2CN3CCCN(C3)CN3C(=S)NC1C23 (stereo not given),108%
11,COc1ccc(-c2cn(Cc3cc4ccccc4s3)nn2)cc1OCCN1CCCCC1,90.1%
12,Fc1cccc(-c2nc(-c3c[nH]c4ncccc34)cs2)c1,18% [100 µM]
13,c1ccc2cc(Cn3cc(CSc4nc5ccccc5s4)nn3)ccc2c1,102%
14,COc1cc(/C=C/c2cc(/C=C/c3ccc(O)c(OC)c3)n(C(=O)Nc3ccc(Cl)cc3)n2)ccc1O,23.1%
15,O=C1C=C(SCCO)C(=O)c2ccccc21,95.9%
16,COCCOC(C)C(/C=N/NC(N)=S)=N/NC(N)=S (stereo not given),92.5%
17,COc1ccc(/C=C/C(c2cc(OC)c(OC)c(OC)c2)n2cncn2)cc1O (stereo not given),41.2%
18,CC(C)c1ccc2c(c1)CC[C@H]1[C@](C)(C(=O)OCC#CCN3CCCC3)CCC[C@]21C,98.6%
19,COc1ccc(-c2nc3c(c(-c4ccc(Cl)cc4)nn3-c3ccccc3)c(-c3ccccc3)c2C#N)cc1,120%
20,COc1cc(/C=N/NC(=O)c2ccc(-n3cc(-c4ccccc4)nn3)cc2)cc(OC)c1OC,99.2%
